The values that follow come from PubChem BioAssay AID2073 (Sanford-Burnham Center for Chemical Genomics, 2009).

About 570 (0.2%) of roughly 290,000 compounds were called active. About 1% were inconclusive and are not listed. No stated cut-off is given here; in the data, active means inhibition mostly above about 51% (no sharp cut-off); inconclusive means no clear call, values can overlap the other calls; inactive means mostly below about 53%. This excerpt belongs to a sample that is enriched for actives.

The test has as its target Voltage-dependent N-type calcium channel subunit alpha-1B (Homo sapiens) (UniProt Q00975). In words: inhibitors of Mint1-CaV2.2 protein interaction, biochemical, HTRF (AID 2073). Particulars: at 20 µM, stronger effect = higher value. For orientation: Time-resolved FRET reads energy transfer from a long-lived donor to a nearby acceptor.
Where [1] appears, read: measured here: average of repeat tests.

Voltage-dependent N-type calcium channel subunit alpha-1B (Homo sapiens), sequence (Q00975 whole entry, looked up): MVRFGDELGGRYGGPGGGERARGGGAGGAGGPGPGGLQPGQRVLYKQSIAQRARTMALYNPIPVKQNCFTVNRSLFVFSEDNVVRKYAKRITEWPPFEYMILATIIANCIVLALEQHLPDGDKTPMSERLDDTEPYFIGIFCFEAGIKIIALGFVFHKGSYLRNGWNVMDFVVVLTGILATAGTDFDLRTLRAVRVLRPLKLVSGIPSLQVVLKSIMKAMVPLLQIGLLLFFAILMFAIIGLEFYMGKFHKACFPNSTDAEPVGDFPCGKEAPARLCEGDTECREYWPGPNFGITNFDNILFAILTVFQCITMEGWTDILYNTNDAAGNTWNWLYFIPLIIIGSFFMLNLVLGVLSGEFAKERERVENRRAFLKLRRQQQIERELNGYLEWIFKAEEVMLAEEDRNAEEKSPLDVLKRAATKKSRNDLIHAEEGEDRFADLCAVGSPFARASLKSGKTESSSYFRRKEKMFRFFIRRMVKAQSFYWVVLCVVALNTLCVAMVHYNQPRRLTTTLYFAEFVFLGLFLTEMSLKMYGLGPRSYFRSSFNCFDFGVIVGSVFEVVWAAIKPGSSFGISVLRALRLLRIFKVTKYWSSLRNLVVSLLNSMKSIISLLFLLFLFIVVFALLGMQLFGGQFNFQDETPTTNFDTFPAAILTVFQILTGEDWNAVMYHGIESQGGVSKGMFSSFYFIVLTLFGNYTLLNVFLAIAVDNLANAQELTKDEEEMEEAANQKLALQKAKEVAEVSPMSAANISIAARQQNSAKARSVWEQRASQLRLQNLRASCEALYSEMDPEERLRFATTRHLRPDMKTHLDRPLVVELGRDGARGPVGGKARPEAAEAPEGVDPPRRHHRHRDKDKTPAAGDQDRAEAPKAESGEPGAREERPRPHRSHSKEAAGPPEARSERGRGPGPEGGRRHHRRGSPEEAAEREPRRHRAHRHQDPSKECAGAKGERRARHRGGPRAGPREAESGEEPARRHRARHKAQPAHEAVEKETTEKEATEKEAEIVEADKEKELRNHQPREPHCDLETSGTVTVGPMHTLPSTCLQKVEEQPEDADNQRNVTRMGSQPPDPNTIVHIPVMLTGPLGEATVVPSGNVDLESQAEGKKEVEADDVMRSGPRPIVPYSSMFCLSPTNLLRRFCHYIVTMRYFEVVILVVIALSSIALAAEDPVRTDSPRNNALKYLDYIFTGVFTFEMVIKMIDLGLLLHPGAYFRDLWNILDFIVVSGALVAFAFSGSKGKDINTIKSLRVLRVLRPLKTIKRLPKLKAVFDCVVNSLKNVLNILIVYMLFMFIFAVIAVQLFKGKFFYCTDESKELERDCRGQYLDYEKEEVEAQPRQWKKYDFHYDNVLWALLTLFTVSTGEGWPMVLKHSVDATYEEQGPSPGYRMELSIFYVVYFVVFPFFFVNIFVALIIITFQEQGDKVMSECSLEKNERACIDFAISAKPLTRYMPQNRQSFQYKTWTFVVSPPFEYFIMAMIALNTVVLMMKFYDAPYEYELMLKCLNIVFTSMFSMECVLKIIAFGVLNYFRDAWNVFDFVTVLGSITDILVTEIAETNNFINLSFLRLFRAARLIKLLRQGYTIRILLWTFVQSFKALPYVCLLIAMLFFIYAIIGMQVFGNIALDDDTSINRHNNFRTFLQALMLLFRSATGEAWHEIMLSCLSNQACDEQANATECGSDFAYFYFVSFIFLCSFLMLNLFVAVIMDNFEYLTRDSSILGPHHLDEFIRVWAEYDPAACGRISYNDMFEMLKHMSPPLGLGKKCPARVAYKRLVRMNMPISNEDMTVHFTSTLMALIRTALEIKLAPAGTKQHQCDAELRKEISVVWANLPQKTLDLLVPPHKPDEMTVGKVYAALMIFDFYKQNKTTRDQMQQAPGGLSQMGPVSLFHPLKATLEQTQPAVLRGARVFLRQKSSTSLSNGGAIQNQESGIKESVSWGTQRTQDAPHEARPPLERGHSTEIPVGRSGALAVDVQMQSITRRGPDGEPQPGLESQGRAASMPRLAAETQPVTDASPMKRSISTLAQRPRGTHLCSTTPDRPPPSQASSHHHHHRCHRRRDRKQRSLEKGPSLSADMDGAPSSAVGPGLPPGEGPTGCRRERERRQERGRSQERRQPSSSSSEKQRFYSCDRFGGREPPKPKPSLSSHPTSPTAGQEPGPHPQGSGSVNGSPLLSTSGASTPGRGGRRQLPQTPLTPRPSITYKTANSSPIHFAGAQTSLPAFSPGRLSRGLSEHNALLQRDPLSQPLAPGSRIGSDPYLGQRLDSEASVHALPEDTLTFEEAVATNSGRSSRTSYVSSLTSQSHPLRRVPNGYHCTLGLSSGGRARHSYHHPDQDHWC

`C=C(C)Cn1c(C2CC(=O)N(Cc3ccccc3)C2)nc2ccccc21` (centres undefined): the inhibition (as a rule, the drop in the measured response relative to a control, in per cent) was -9.9% (inactive).

In the case of `COc1cc(/C=C/c2ccc3cccc(O)c3n2)ccc1O`, the inhibition is 21.1% (inactive).

Regarding `Oc1ccc(N=C/C=C/c2ccc(Br)cc2)cc1-c1nc2ccccc2s1`, the inhibition was 62.9% (active).

As to `CCCSCCCNC(=O)c1cc2c(s1)CS(=O)(=O)C2`, the inhibition was 2% (inactive).

Take `CC(=O)Cn1cnc2c(sc3nc(C)cc(C)c32)c1=O`: the inhibition is -5.8% (inactive).

As to `O=c1oc2ccccc2c2oc3cc(O)c(O)cc3c12`, the inhibition is 20% (inactive).

With `O=C(c1ccc2nc(-c3ccco3)c(-c3ccco3)nc2c1)N1CCN(c2ccccc2)CC1`, the inhibition is 47.9% (inactive).

For `N/C(Cc1ccc(Cl)cc1Cl)=N\OC(=O)c1ccc(Br)o1`, the inhibition is 7.7% (inactive).

Take `CCOc1ccc2nc(Nc3nc4ccc(NC(C)=O)cc4s3)sc2c1`: the inhibition is 55% (active).

For `CCCCc1ccc(-c2csc(/C(C#N)=C/c3ccc(C)o3)n2)cc1`, the inhibition was 16.8% (inactive).

Consider `Nc1ccccc1N=c1ssnc1Cl`, for which the inhibition is 4.1% (inactive).

With `COc1cc(C2c3c([nH]c(=O)[nH]c3=O)Nc3ccc4ccccc4c32)cc(OC)c1OC` (centres undefined), the inhibition was 82.8% (active).

`O=C(CN1C2CCCC1CC(NC(=O)c1ccccc1)C2)Nc1ccccc1` (centres undefined): the inhibition was 8.3% (inactive).

In the case of `O=C(O)c1ccc(-c2ccc(/C=c3/sc4nc5ccccc5n4c3=O)o2)cc1Cl`, the inhibition is 28.8% (inactive).

Consider `CC(=O)CN1C(=O)NC(c2ccccc2)(c2ccccc2)C1=O`, for which the inhibition was 12.2% (inactive).

For the compound `CC(C)n1nc(C(=O)N2CCN(S(=O)(=O)c3cccs3)CC2)c2ccccc2c1=O`, the inhibition is -6.3% (inactive).

Turning to `Nc1nnnn1/N=C/c1ccccc1OCc1ccc(Cl)cc1`, the inhibition is 0.5% (inactive).

For the compound `CCCCn1ccnc1C`, the inhibition is -1.1% (inactive).

`Cn1cccc1C(C#N)(CC#N)c1cccc(F)c1C#N` (centres undefined): the inhibition is 14.3% (inactive).

Regarding `COCCNC(=O)c1cccc(Nc2nc(-c3ccccc3)c3cc(Cl)ccc3n2)c1`, the inhibition is 54.5% (active).

With `CC(NC(=O)C1CCCN(C(=O)N(C)C)C1)c1ccccc1` (centres undefined), the inhibition is 0.8% (inactive).

With `CS(=O)(=O)N(CC(=O)N1CCCC1)Cc1ccc(Cl)c(Cl)c1`, the inhibition was 9.7% (inactive).

`CN1CCN(c2ccccc2NC(=O)c2cccc(OCc3ccccc3)c2)CC1`: the inhibition was 19% (inactive).

As for `COCCCN1C(=O)C(=O)/C(=C(/O)c2ccc(S(=O)(=O)N3CCCCC3)cc2)C1c1ccc(O)cc1` (centres undefined), the inhibition was 2% (inactive).

Regarding `CN1C(=O)CSC1=Nc1ccc(Br)cc1`, the inhibition was -4.4% (inactive).

For `CCOc1ccc(Oc2c(C)oc3cc(O)ccc3c2=O)cc1`, the inhibition was 15.1% (inactive).

For the compound `COc1cc2c(cc1NC(=O)C(C)N1CCN(S(=O)(=O)c3ccc(C)c(C)c3)CC1)oc1ccccc12` (centres undefined), the inhibition was 12.7% (inactive).

`NC(=O)C1(C(N)=O)OC1c1ccc(Cl)cc1Cl` (centres undefined): the inhibition is 6.5% (inactive).

Take `N/C(Cc1cccc2ccccc12)=N\OC(=O)c1ccc(Br)o1`: the inhibition was 56.5% (active).

On to `O=C1c2ccccc2C(=O)N1c1cccc(-c2nc3ccccc3o2)c1`, for which the inhibition is 19.2% (inactive).

`Cc1ccc(C(=O)NCCCN2CCOCC2)cc1Cl`: the inhibition is 4.3% (inactive).

For `CS(=O)(=O)NCCSCc1c(Cl)cccc1Cl`, the inhibition is 28.1% (inactive).

For the compound `Cn1c(N)c(C(=O)COC(=O)c2cc(-c3ccco3)nc3ccccc23)c(=O)n(C)c1=O`, the inhibition was 50.3% (inactive). In addition, under setting [1], the inhibition came to 29.1%.

`Nc1ccc(-c2nc3ccccc3[nH]2)cc1`: the inhibition is 5.5% (inactive).

With `COc1ccc(OC)c(N=c2ssnc2Cl)c1`, the inhibition is 27.6% (inactive).

As for `Cc1ccc(-n2cccc2/C=C2/C(=N)N3C(=NC2=O)SN=C3S(C)(=O)=O)cc1Cl`, the inhibition is 29.3% (inactive).

For `COc1ccc(CCN(C)C(=O)CN2C(=O)c3ccccc3S2(=O)=O)cc1OC`, the inhibition is -0.2% (inactive).

Turning to `CCc1ccc(CN2CCC(n3nccc3NC(=O)c3ccc4c(c3)OCO4)CC2)cc1`, the inhibition was 2.8% (inactive).

For `O=C(NCC1CCCO1)/C(=C/c1ccccc1)NC(=O)c1ccccc1` (centres undefined), the inhibition was -11.4% (inactive).

Turning to `CC(C)O/C(=N\S(=O)(=O)c1ccc(Cl)cc1)c1ccccc1`, the inhibition was 3.7% (inactive).

Regarding `CC(=O)Oc1ccc2c(=O)c(/C=N/c3cc(=O)[nH]c(=S)[nH]3)coc2c1`, the inhibition is 23.2% (inactive).

For `Brc1ccc(/C=C/C=N/Nc2nc3ccccc3s2)cc1`, the inhibition was 5.3% (inactive).

Regarding `COc1cccc(/C=C(\CC(=O)O)c2nc3ccccc3s2)c1`, the inhibition is -2.6% (inactive).

With `COc1ccc(CN(CC(=O)NC(C)C)C(=O)CCC(=O)Nc2nccs2)cc1`, the inhibition is 9.7% (inactive).

On to `CCOC(=O)/C(C#N)=C1/C=Nc2ccccc2N1`, for which the inhibition is 14.4% (inactive).

As for `Cc1cc2nc3c(=O)n(Cc4ccccc4)c(=O)[nH]c3nc2cc1N`, the inhibition is 55.1% (active).

For the compound `Cc1cc(C)c(NC(=S)N(Cc2cccnc2)Cc2ccco2)c(C)c1`, the inhibition was 0.6% (inactive).

Turning to `Cc1cc(C)c2c(c1)NC(c1cc3c(cc1Br)OCO3)C1CC=CC21` (centres undefined), the inhibition is 12.6% (inactive).

Regarding `Cc1ccc(Cl)cc1N1CCN(C(=O)Cn2ncn3cccc3c2=O)CC1`, the inhibition is -1.5% (inactive).

With `COc1ccccc1N=Cc1c(C)c(C#N)c2[nH]c3ccccc3n2c1=O`, the inhibition was 71.7% (active).

For `Cc1c(Cl)cccc1NC(=O)CCCN1C(=O)c2cccnc2C1=O`, the inhibition was 3.3% (inactive).

`CCCOC(=O)/C(=C\C=C\c1ccco1)NC(=O)c1ccccc1`: the inhibition is 66.6% (active).

In the case of `O=C(COC(=O)/C=C/c1ccco1)NCc1ccco1`, the inhibition is 53.7% (active).

Take `CCCCNC(=O)[C@H](CSCc1ccccc1)N1Cc2ccccc2C1=O`: the inhibition was 0.1% (inactive).

As to `Cc1ccc(C(=O)Nc2ncc([N+](=O)[O-])s2)cc1`, the inhibition was 11.7% (inactive).

Turning to `NC1=NC(=Nc2ccc(Br)cc2)c2ccccc21`, the inhibition is -1.5% (inactive).

Regarding `Cc1ccc(OCC(=O)N/N=C/C=C/c2ccco2)cc1C`, the inhibition was 55.3% (active).

Regarding `CN(C)[C@@H]1C(=O)C(C(N)=O)=C(O)[C@@]2(O)C(=O)C3=C(O)c4c(O)ccc(Cl)c4[C@@H](O)[C@H]3C[C@@H]12`, the inhibition was 56.1% (active).

On to `CCOC(=O)c1cnn(-c2nc(-c3ccccc3)nc3c2COC(C)(C)C3)c1N`, for which the inhibition is -0.5% (inactive).

For `Fc1ccc(Nc2nnc(C(F)(F)F)s2)cc1Cl`, the inhibition is 10.6% (inactive).

As for `CCc1ccc2nc(NC(=O)c3ccc(N4C(=O)CCC4=O)cc3)sc2c1`, the inhibition was 32.1% (inactive).

As to `COc1ccc(-c2ccc(C(=O)O)o2)c([N+](=O)[O-])c1`, the inhibition is 59.6% (active).

Take `COc1cc(NC(=O)c2ccccc2)c(OC)cc1NC(=O)Cc1cccs1`: the inhibition is 51.4% (active).

Regarding `CC(C)(C)c1cc(N)on1`, the inhibition was -7.8% (inactive).

On to `Fc1ccccc1N1CCN(C2CCCN(Cc3ccccc3C(F)(F)F)C2)CC1` (centres undefined), for which the inhibition is -0.4% (inactive).

Take `CCOc1ccccc1C(=O)NC(C(=O)Nc1cccnc1)C(C)C` (centres undefined): the inhibition is 3.3% (inactive).

Take `O=C(CCC(=O)N(CC(=O)NC1CCCCC1)Cc1ccccc1)Nc1ccccn1`: the inhibition was -13% (inactive).

`COc1ccc(C2CC(=O)N3CN(c4ccccc4F)CSC3=C2C#N)cc1OC` (centres undefined): the inhibition is 79.9% (inactive). Besides, the inhibition under setting [1] is 38.6%.

Turning to `Cc1nonc1C1CCCN1Cc1cn[nH]c1-c1ccc2c(c1)OCO2` (centres undefined), the inhibition is 6.8% (inactive).

With `CC1=CC(=O)c2ccccc2C1=O`, the inhibition is -11.2% (inactive).

Consider `COc1cccc2[nH]c3ccccc3c(=O)c12`, for which the inhibition was 30.8% (inactive).

In the case of `CCCCOC(=O)Nc1nnc(CC)s1`, the inhibition was 3.8% (inactive).

Take `COc1cccc(C(=O)NC2CC3CCCC(C2)N3CC(=O)Nc2ccccc2)c1` (centres undefined): the inhibition was 55% (active).

As for `CCC(=O)N1CC2(C)CN(C(=O)CC)CC(C)(C1)C2`, the inhibition is -2.6% (inactive).

Consider `COc1cc(CNc2ccc3[nH]c(=O)[nH]c3c2)cc(Cl)c1OCC(=O)NC(C)(C)C`, for which the inhibition was 51.8% (active).

As to `C=CCNC(=O)/C(C#N)=C/c1cn(-c2ccccc2)nc1-c1ccc(OC)c([N+](=O)[O-])c1`, the inhibition was 25.3% (inactive).

In the case of `COC(=O)C1=C(C)NC(C)=C(C(=O)OCC2CCCO2)C1c1cccc(Br)c1` (centres undefined), the inhibition was 13.6% (inactive).

As for `O=C(CC1(O)C(=O)N(C/C=C/c2ccccc2)c2ccccc21)c1ccccn1` (centres undefined), the inhibition was 0% (inactive).

Turning to `CC1CCN(CC(=O)Nc2cccc(Cl)c2)CC1`, the inhibition is -2.2% (inactive).

Turning to `O=C(O)/C=C/C(=O)NCc1csc2ccccc12`, the inhibition was -5% (inactive).

With `CN(C)CCNc1c(N)c(=O)oc2ccccc12`, the inhibition was -16.1% (inactive).

For `O=C(N/N=C1\CCCc2ccccc21)c1cccc(Br)c1`, the inhibition is -12.7% (inactive).

Take `Cc1ccc(S(=O)(=O)N(C)CC(=O)OCC(=O)N2CCCC2=O)cc1`: the inhibition was -12.9% (inactive).

Take `Cc1ccc(NC(=O)CN(C)c2ccc(S(=O)(=O)N3CCCC3)cn2)cc1`: the inhibition was -2.9% (inactive).

Turning to `Cc1nc2cc(F)ccc2n1C1CCN(S(=O)(=O)c2ccccc2)CC1`, the inhibition was 5.6% (inactive).

For `Nc1nc(-c2ccc([N+](=O)[O-])cc2)cs1`, the inhibition was 35.7% (inactive).

As for `CC(=O)Nc1ccc(NC(=O)COC(=O)c2cnccn2)cc1`, the inhibition was 15.7% (inactive).

Turning to `COc1ccc(N=C2NC(=O)/C(=C/c3ccco3)S2)cc1`, the inhibition was -14.1% (inactive).

In the case of `S=C(NCc1cccnc1)NCc1cccnc1`, the inhibition is -3.7% (inactive).

With `Cc1ccsc1/C=C/C1=Cc2c(sc(NC(=O)CSc3n[nH]c(N)n3)c2C#N)C(C)(C)C1`, the inhibition was 20.6% (inactive).

As for `CSc1nc(N(CCO)CCO)c2sc3nc(-c4ccco4)c4c(c3c2n1)CCC4`, the inhibition was 72.4% (active).

Turning to `O=C(O)c1ccc(-n2c(=O)c3ccccc3c3ccccc3c2=O)cc1`, the inhibition was -2.9% (inactive).
